# From PubChem
# This is a sample that favours compounds with a hit; in the whole collection about 7.4% have one here.
# FLuc counter = counter-screen for miR-21 project: firefly luciferase inhibitors or activators; Potency, µM (highest dose often 57.5 µM), for inactives: at the highest dose activity change, negative = inhibition, actives largely listed as inhibitors; AID 588342; purified FLuc, Km substrates, luminescence inhibition; 6.9% of 360,000 active;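 note: plate controls were vehicle for no effect and reference inhibitor for full effect; nearly all actives have a fitted effect of over 55% in size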
# Target sequence (P08659 whole entry, looked up): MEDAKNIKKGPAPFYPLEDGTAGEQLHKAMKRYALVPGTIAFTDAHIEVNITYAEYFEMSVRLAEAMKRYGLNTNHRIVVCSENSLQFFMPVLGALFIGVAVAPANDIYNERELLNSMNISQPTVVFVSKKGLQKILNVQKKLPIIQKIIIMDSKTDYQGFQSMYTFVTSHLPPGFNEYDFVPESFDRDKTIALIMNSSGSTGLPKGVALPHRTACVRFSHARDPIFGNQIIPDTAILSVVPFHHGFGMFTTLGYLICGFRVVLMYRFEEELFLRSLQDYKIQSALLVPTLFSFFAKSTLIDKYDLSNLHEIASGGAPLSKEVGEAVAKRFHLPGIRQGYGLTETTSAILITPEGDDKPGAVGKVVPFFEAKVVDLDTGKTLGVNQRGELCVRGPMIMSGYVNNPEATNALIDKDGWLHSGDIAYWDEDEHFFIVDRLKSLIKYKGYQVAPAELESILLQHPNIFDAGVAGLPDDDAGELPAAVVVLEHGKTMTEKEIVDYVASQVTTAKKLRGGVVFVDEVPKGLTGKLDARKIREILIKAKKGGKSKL
#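 Biochemical qHTS of compounds, final roughly 60 µM downward over six points, against 10 nM purified firefly luciferase using Km concentrations of substrates (10 uM D-luciferin, 10 uM ATP) in Tris acetate pH 7.5 buffer; luminescence output.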
# ELG1 genotoxic = genotoxicity induction in ELG1-luciferase HEK293T cells; HEK293T ELG1-luciferase reporter, luminescence, 16 h; 1.3% of 330,000 active; Potency, µM (top dose mostly 46 µM), without a hit: at the top dose activity change, positive = activation, actives largely listed as activators; AID 504466; note: % of control where 0% means no effect; nearly all actives have a fitted effect of over 60% in size
#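 Reporter readout depends on ELG1 protein level, which increases with genetic stress. After 16 hr compound exposure at 37 °C, luciferase activity was quantified using ONE-Glo.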
# NPC1 promoter act = activates the NPC1 promoter. 2.4% of 320,000 active. Potency, µM (highest dose often 9.22 µM), for the others: at the top dose activation, usual class: activators. AID 485313. Huh7 NPC1 promoter luciferase reporter, 24 h; note: % of control where 0% means no effect; nearly all actives have a fitted effect of over 60% in size
#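 Cells: Huh7 expressing luciferase under the NPC1 promoter, 1500/well. Seeded 2 h, compound added, incubated 24 h at 37 °C. Luciferase reagent, 10 min ambient, then luminescence.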
# SMN2 splice enh = SMN2 splice variant enhancement | HEK293 SMN2-luciferase splicing reporter, luminescence, 30-36 h | Potency, µM (top dose mostly 46.1 µM), for the others: at the highest dose activity change, positive = activation, hits mostly activators | 2.8% of 210,000 active | AID 1458; note: % of control where 0% means no effect; nearly all actives have a fitted effect of over 55% in size
#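 HEK293 cells carry an SMN2 […]–luciferase reporter in which exon 7 inclusion puts luciferase in frame. Cells were plated 10-12 h before compound addition, then incubated 30-36 h at 37C. ONE-Glo luminescence was read; sodium butyrate at 4.5 mM final served as control.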
# Rab9 prom act = activates the Rab9 promoter. Huh7 Rab9 promoter-luciferase reporter, luminescence, 24 h. Potency, µM (highest dose often 9.22 µM), for the others: at the top dose activation, negative = inhibition, most hits filed as activators. 2.8% of 320,000 active; note: % of control where 0% means no effect; nearly all actives have a fitted effect of over 60% in size
#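 Luminescence read-out: Huh7 cells stably expressing Rab9-luciferase, treated 24 h with compound at 37 °C, then lysed with luciferase reagent for 10 min at ambient before reading.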
# p53 reactivation = re-activators of mutant p53; H1299 p53-A138V BP100-luciferase reporter, luminescence, 24 h; Potency, µM (series often up to 92.2 µM), for the others: at the highest dose activity change, positive = activation, usual class: activators; 0.063% of 320,000 active; note: % of control where 0% means no effect; nearly all actives have a fitted effect of over 45% in size
#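 p53-null H1299 cells stably carrying temperature-sensitive p53-A138V and a BP100-luciferase reporter were pinned with compounds (4-point, 1:5 series) and held 24 hrs at 37 deg C. Luminescence was read 10 min after detection reagent.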
# * = called active by the depositor; ? = inconclusive; nt = no result shown; [ ] = dose if it differs, or a comment. Calls come from the whole dose curve; as a rule, active = well fitted curve in the direction sought with a large enough effect; inconclusive = small, poorly fitted or top-dose-only effect, or another doubt; inactive = no such curve, though single readings can be large; an effect the other way counts as inactive or inconclusive. Potency is the fitted concentration of half-maximal effect.
SMILES,FLuc counter,ELG1 genotoxic,NPC1 promoter act,SMN2 splice enh,Rab9 prom act,p53 reactivation
CC(=O)OCC(=O)[C@@]1(O)CCC2C3CCC4=CC(=O)CC[C@]4(C)C3C(O)C[C@]21C (stereo not given in full),nt,nt,nt,2.5%,nt,nt
Cc1sc(NC(=S)NC(=O)c2cccs2)nc1-c1ccc(C(C)C)cc1,4.3%,-0.1%,1.5%,-1.0%,8.1%,7.9%
c1csc(-c2nnc3ccccn23)c1,-2.9%,-0.9%,0.0%,0.0028µM*,1.8%,-1.0%
O=c1c(Cl)c(N/N=C/c2ccc(Cl)cc2)cnn1-c1ccccc1,-4.3%,6.2%,0.562µM*,-7.4%[1.84 µM],0.316µM*,0.8%
CCC(=O)Nc1ccc(NC(=O)c2oc3ccccc3c2C)cc1,5.36µM*,9.0%,-5.3%,nt,-9.4%,nt
O=C(COc1ccc(F)cc1)Nc1nnc(SCc2cc(=O)n3ccccc3n2)s1,-13.2%,nt,nt,nt,nt,nt
CN(CC(=O)Nc1c(Cl)cccc1Cl)C(=O)C1=COCCO1,-0.2%,-0.4%,-3.0%,nt,0.4%,-1.0%
C/C(=N\NC(=O)c1nn(C)c(C)c1Br)c1cccc(NC(=O)c2ccc(F)cc2)c1,1.9µM*,8.5%,27.9%,?,?,23.7%
CN1CCN(CCCOc2ccc(-c3ccccc3)cc2)CC1,19µM*,?,2.82µM*,nt,?,-7.5%
N#CC[N+]1(Cc2ccccn2)CCCC1,nt,nt,nt,-7.6%[9.22 µM],nt,nt
Cc1cc(C(=O)Nc2ccc(Cl)cc2)n(-c2ccccc2)n1,-20.0%,4.8%,1.5%,nt,0.8%,5.9%
COc1ccc2oc(=O)c(C(=O)Nc3cccc(C(=O)O)c3)cc2c1,-101.4%,nt,nt,0.794µM*,nt,nt
COc1cccc(-c2cc3nc(-c4ccccc4)cc(=O)n3[nH]2)c1,12µM*,?,-11.0%,nt,0.3%,?
Cc1ccc(C)c(-c2nn(CC(=O)Nc3cc(F)ccc3F)c(=O)c3c2CCCC3)c1,-4.1%,nt,nt,8.4%,nt,nt
Cc1cc(C(=O)CN2C(=O)NC3(CCCc4ccccc43)C2=O)c(C)n1Cc1cccs1 (stereo not given),6.01µM*,11.4%,11.7%,9.6%,2.1%,9.9%
COc1ccc(CCNC(=O)C2CCN(S(=O)(=O)c3c(C)noc3/C=C/c3ccc(C)cc3)CC2)cc1OC,-2.3%,nt,nt,nt,nt,nt
Cc1c(C(=O)Nc2nc3ccccc3[nH]2)cccc1[N+](=O)[O-],15.1µM*,13.6%,18.8%,20µM*,?,?
CCOC(=O)c1ccc(NC(=O)CSc2nnc(CNC(=O)c3ccc(OC)cc3)n2CC)cc1,15.1µM*,nt,nt,7.7%,nt,nt
O=C(N/N=C/c1ccc(OCC(=O)N2CCOCC2)cc1)c1ccccc1Cl,?,-1.2%,-1.4%,0.3%,1.4%,-2.0%
CCCCOc1ccc(C(=O)NCC(=O)N2CC=C(c3ccccc3)CC2)cc1,0.4%,1.0%,-2.8%,nt,1.7%,0.3%
COc1ccc(CC(=O)Nc2c(C(=O)N3CCN(c4ccccc4F)CC3)oc3ccccc23)cc1OC,-15.5%,nt,nt,nt,nt,nt
COc1cccc(-c2cc(C(=O)Nc3cccc(O)c3)no2)c1,0.426µM*,?,?,8.0%,?,2.9%
CCC1CCCCN1C(=O)c1nn(-c2ccc(C)cc2)c(=O)c2c1c1ccccc1n2C (stereo not given),-1.0%,nt,nt,1.2%,nt,nt
CCCOc1ccc(-c2nc(=S)[nH][nH]2)cc1,?,?,27.8%,12.6µM*,?,8.8%
Cc1ccc(/C=C2\SC(N3CCCCC3)=NC2=O)cc1,19µM*,11.7%,29.9%,nt,?,nt
SMILES,FLuc counter,ELG1 genotoxic,NPC1 promoter act,SMN2 splice enh,Rab9 prom act,p53 reactivation
O=C(CSCc1ccc(Cl)cc1)Nc1ccc2c(c1)OCO2,?,-0.2%,0.7%,2.0%,-5.0%,2.7%
O=c1c2cc(-c3ccccc3)sc2ncn1/N=C/c1ccco1,8.49µM*,?,?,9.9%,3.55µM*,?
O=C(c1ccco1)N1N=C(c2ccc3nccnc3c2)CC1c1ccccc1 (stereo not given),16.9µM*,6.1%,-8.0%,0.5%,16.5%,3.0%
COC(=O)[C@]1(Cc2ccccc2)N[C@H](CN(C)C(=O)c2ccccc2)[C@@H]2C(=O)N(Cc3ccccc3)C(=O)[C@@H]21,nt,-1.0%,nt,nt,nt,-9.4%
O=c1c2c(-c3ccccc3)csc2ncn1/N=C/c1c2ccccc2cc2ccccc12,-0.8%,-16.5%,-0.6%,-14.6%,2.7%,-0.2%
O=C(c1ccc2c(c1)OCO2)N1CCc2ccccc21,?,?,?,nt,?,7.3%
Cc1cc(/C(N)=N/OC(=O)Nc2ccc(Cl)cc2)no1,19µM*,?,10.1%,nt,?,8.2%
O=C1/C(=C/c2cccnc2)CC/C1=C\c1cccnc1,?,-22.4%,-1.6%,-20.8%,-8.6%,14.2%
Cc1sc(NC(=O)c2ccco2)nc1-c1ccc2c(c1)CC(C)N2C(=O)C1CC1 (stereo not given),19µM*,-31.2%,-1.4%,-37.6%,12.2%,9.6%
O=C1C=C(Nc2ccccc2)C(=O)c2ccccc21,3.38µM*,7.1%,1.78µM*,12.6µM*,1µM*,?
Nn1c(SCC(=O)Nc2ccc3c(c2)OCCO3)nncc1=O,21.3µM*,0.2%,-0.6%,nt,16.5%,?
CCN(c1ccc(C)cc1C)S(=O)(=O)c1nnc(NC(=O)c2ccc(F)cc2)s1,1.8%,nt,nt,nt,nt,nt
N#CCCn1c(=O)c(-c2ccccc2)nc2cnc(N3CCNCC3)nc21,nt,nt,nt,-13.5%,nt,nt
CCN(C(=O)c1cc2cccc(OC)c2oc1=O)c1ccccc1,1.2%,-5.1%,-3.9%,10µM*,1.2%,-4.5%
COc1ccc(C(=O)Nc2ccc(N3CCN(C)CC3)cc2)cc1,19µM*,?,?,nt,?,nt
CCOC(=O)C1CCN(C(=O)c2ccc(N(C)S(C)(=O)=O)cc2)CC1,4.7%,2.6%,-2.1%,-15.1%,-5.0%,-0.1%
Cc1ccc(S(=O)(=O)Oc2ccccc2/C=N/Nc2ccc(C(=O)O)cc2)cc1,19µM*,0.4%,0.0%,nt,16.0%,-0.8%
CCCS(=O)(=O)N1CCCC(C(=O)Oc2ccc(C)c(C)c2)C1 (stereo not given),0.2%,-0.3%,-6.9%,nt,-2.3%,nt
Cc1cc(C(=O)N/N=C/c2c(C)nn(-c3ccccc3)c2C)c(C)o1,21.3µM*,8.2%,21.7%,nt,?,2.2%
